These results are taken from PubChem BioAssay AID463173 (ICCB-Longwood Screening Facility, Harvard Medical School, 2010).

About 1,700 (3.3%) of roughly 52,000 compounds were called active. Rule as the data show it: active = survival mostly below about 52% (no sharp cut-off); inactive = mostly above about 56%. The full list was thinned out, with actives kept by preference.

The test system of the assay is Wild type. Briefly: S. aureus survival, RN4220 and DeltatarO strains – OD600, teichoic acid synthesis inhibitors, primary screen (AID 463173). Particulars: S. aureus RN4220 wild type/DeltatarO growth, OD600, 18 h, hits give low values, screened at 18.75 µg/mL (by protocol).
With `COc1ccc(OC)c(CNCc2c(C(=O)O)n(Cc3ccccc3)c3cc(OC)ccc23)c1`, the survival is 84% (inactive).
Next, `Cc1cccc(-n2c(SCC(=O)Nc3ccc(C)c(C)c3)nc3n[nH]c(C)c3c2=N)c1`: 76% (inactive); `O=C(c1cc2ccccc2oc1=O)N1CCCCCC1`: 88% (inactive).
Next, `CCc1ccc(NC(=O)CC2C(=O)N(c3ccccc3)C(=O)N2C(C)C)cc1` (stereo not given): -6% (active).
Turning to `CCOc1ccccc1CNC(=O)C(CC)n1nc(C)c2c(C)n(-c3ccccc3)nc2c1=O` (stereo not given), the survival is 88% (inactive).
Next, `Cc1ccc2nc(CSc3nnc(NC(=O)COc4ccccc4F)s3)cc(=O)n2c1`: 81% (inactive); `Cc1nc2ccc(S(=O)(=O)N(CC(=O)Nc3ccc(F)cc3F)Cc3ccccc3)cc2s1`: 88% (inactive).
Next, `Cc1ccc(Nc2cc(-c3ccccc3)nc(C)n2)cc1`: 37% (inactive); `Cc1ccc(CCNc2nc3ccccc3c3nc(-c4ccccc4)nn23)cc1`: 73% (inactive); `COc1ccc(C2CC(=O)c3cc(-c4nc(-c5cccc(Cl)c5)cs4)c(=O)[nH]c3C2)cc1` (stereo not given): 67% (inactive).
Next, `Cc1nc(C)c(C(=O)N/N=C/c2ccc(O)cc2O)cc1C(=O)N/N=C/c1ccc(O)cc1O`: 108% (inactive); `Cc1ccc(C(=O)N2c3ccc(C)cc3C(C)(c3ccccc3)CC2(C)C)cc1` (stereo not given): 2% (active); `COc1ccc(-c2nc(C)c(CCNC(=O)c3cc(OC)c(OC)c(OC)c3)s2)cc1OC`: 57% (inactive).
Turning to `Cn1c(SCCC(=O)O)nnc1-c1ccncc1`, the survival was 105% (inactive).
In the case of `Cc1cccc(OCC(=O)N2CCC(c3nc4ccccc4o3)CC2)c1C`, the survival was 72% (inactive).
Next, `COC(=O)c1ccc(NC(=O)N2CCC(CN3CCc4ccccc4C3)CC2)cc1`: 1% (active); `Cc1ccc(NC(=O)c2sc3ccccc3c2Cl)cc1`: 76% (inactive); `O=C(Nc1ccc2nn(-c3ccccc3)nc2c1)c1cc2ccccc2o1`: 80% (inactive).
Next, `Cc1cc(C)c(Cn2c(C(O)c3ccccc3)nc3ccccc32)c(C)c1` (stereo not given): 11% (active); `Cc1ccc(S(=O)(=O)c2nc(-c3cccs3)oc2N2CCCCC2)cc1`: 50% (inactive).
Next, `Cc1ccc(-c2cc3nc(-c4ccccc4)cc(C(F)(F)F)n3n2)cc1`: 80% (inactive); `CC(CN1CCCC1)OC(=O)c1ccc(F)cc1` (stereo not given): 109% (inactive); `Cc1ccc2c(c1)-c1ncc(C(=O)c3ccccc3O)cc1CO2`: -7% (active).
Turning to `CCC(=O)N1CCc2cc(S(=O)(=O)NCCC(=O)Nc3cc(C)ccc3OC)ccc21`, the survival was 117% (inactive).
Next, `COc1cccc(CNC(=O)c2ccc3oc(=O)n(Cc4ccccc4)c3c2)c1`: -3% (active).
Next, `Cc1nc2ccn(Cc3ccco3)c(=O)c2cc1C(=O)NCc1ccc(Cl)cc1`: 60% (inactive); `CCCCCn1c(CNC(=O)c2ccc(F)cc2)nc2ccccc21`: 90% (inactive).
With `Cc1cc(S(=O)(=O)N(C)CCc2ccccc2)ccc1-n1cnnn1`, the survival was 99% (inactive).
Next, `CCOC(=O)CSc1nc2sc3c(c2c(=O)n1Cc1ccccc1)CC(C)CC3` (stereo not given): 68% (inactive); `CCn1cc2nc(SCc3ccc(F)cc3)n(CCc3ccccc3)c(=O)c2n1`: 77% (inactive).
Next, `CCN(CC)S(=O)(=O)N1CCN(S(=O)(=O)N2CCOCC2)CC1`: 118% (inactive); `Cc1ccccc1NC(=O)c1c(NC(=O)C(C)Oc2cccc(Cl)c2)sc2c1CCCC2` (stereo not given): 61% (inactive); `O=C(Nc1cccc(Cl)c1)c1cc2c(=O)[nH]c3ccccc3c2s1`: 63% (inactive).
In the case of `Cc1ccccc1OCC(=O)Nc1ccc(-c2nc3ncccc3o2)cc1`, the survival was 69% (inactive).
Next, `C=C(C)CSc1nc2sc3c(c2c(=O)n1-c1ccccc1)CCC(C)C3` (stereo not given): 67% (inactive); `CCc1cccc2c(-c3ccccc3)nc(SCC(=O)Nc3ccccc3)nc12`: 88% (inactive).
Next, `O=C(CSc1nc(-c2ccc(F)cc2)[nH]c1-c1ccccc1)Nc1ccccc1`: 70% (inactive).
Take `CCCCn1c(CCCN2C(=O)c3ccccc3C2=O)nc2ccccc2c1=O`: the survival was 104% (inactive).
Next, `CCCCOC(=O)c1ccc(NC(=O)c2cc(=O)c3ccccc3o2)cc1`: 93% (inactive); `COc1cccc(C(=O)Nc2ccc(-n3nncc3-c3ccc(Br)cc3)cc2)c1OC`: 143% (inactive).
Next, `O=C(CSc1nc2ccccc2o1)NC1CC1`: 86% (inactive); `Cc1oc(C(C)(C)C)cc1C(=O)NC(Cc1ccccc1)C(=O)O` (stereo not given): 98% (inactive); `CC(C)CCN(Cc1ccco1)C(=O)c1cc2c(s1)-c1ccccc1OC2`: 7% (active).
Next, `CCCc1cc(=O)[nH]c(SCc2nc(-c3ccc(C)cc3)no2)n1`: 73% (inactive); `COc1ccc(N2CC(NC(=O)c3ccc(S(=O)(=O)N4CCCC4)cc3)CC2=O)cc1` (stereo not given): 118% (inactive); `CCc1cccc(NC(=O)CCNS(=O)(=O)c2ccc3c(c2)CCN3C(C)=O)c1`: 76% (inactive).
For the compound `CC(C)OCCCN(Cc1ccco1)C(=O)c1cc2c(s1)-c1ccccc1OC2`, the survival is 9% (active).
Regarding `CCC(C)(C)C(=O)Nc1nnc(COC)s1`, the survival is 122% (inactive).
Next, `COc1cc(C2NC(=O)c3c(sc4c3CCN(C)C4)N2)ccc1OC(=O)c1ccccc1` (stereo not given): 80% (inactive); `Cc1ccc2nc(/C(C#N)=C/c3cccc(Br)c3)[nH]c2c1`: -11% (active); `CCCCn1c(NCc2cc(Br)ccc2O)nc2ccccc21`: 69% (inactive).
Next, `Cc1nn(C)c(C)c1S(=O)(=O)N(CC(=O)NCCc1ccccc1)c1ccc(C(C)C)cc1`: 86% (inactive); `Cc1ccccc1Cn1c2ccccc2c2cnn(CC(=O)NC3CCC(C)CC3)c(=O)c21` (stereo not given): 78% (inactive).
For `Cc1ccc(C)c(N2CCN(C(=O)CSCc3ccccc3Cl)CC2)c1`, the survival is 82% (inactive).
In the case of `O=C(Nc1ccccc1)N(Cc1c[nH]c2ccccc12)C1CCCCCC1`, the survival was 48% (inactive).
Next, `CCCCc1nc2ccccc2n1CC(=O)N(COCC)c1c(C)cccc1CC`: -1% (active); `COc1ccc(N2CC(NC(=O)c3ccco3)CC2=O)cc1OC` (stereo not given): 68% (inactive); `CC(C)c1nnc(NC(=O)c2nc(SCc3ccc(F)cc3)ncc2Cl)s1`: 58% (inactive).
Next, `CCCCCCC1CCC(C(=O)NC(C(=O)O)C(C)C)CC1` (stereo not given): 59% (inactive).
Consider `Oc1c(C(Nc2ccccn2)c2ccccc2F)ccc2cccnc12` (stereo not given), for which the survival was 135% (inactive).
Next, `CC1CCN(C(=O)CSc2nc3c([nH]c4ccccc43)c(=O)n2-c2ccccc2)CC1`: 83% (inactive); `COc1cccc(-c2ccc3c(N)c(C(=O)c4ccc(Cl)cc4)sc3n2)c1`: 39% (inactive); `CCc1ccc(NS(=O)(=O)c2ccc3[nH]cc(C(=O)N(C)Cc4ccco4)c(=O)c3c2)cc1`: 85% (inactive).
Next, `Cc1ccc(N(Cc2cccs2)C(=O)c2ccccc2[N+](=O)[O-])cc1`: 82% (inactive); `CCOC(=O)c1ccc(Nc2nc3nonc3nc2Nc2cccc(C)c2C)cc1`: 0% (active).
Next, `CCCOc1ccc(-c2nc(N3CCCCC3)c3ccccc3n2)cc1`: 0% (active); `COC(=O)CSc1nc(N)c(C#N)c(-c2ccccc2)c1C#N`: 112% (inactive).
On to `O=C(c1cccc(Cl)c1)N1CCC(c2nc3c(nnn3Cc3ccc(F)cc3F)c(=O)[nH]2)CC1`, for which the survival is 9% (active).
Next, `Cc1ccc(Cn2c(CNC(=O)c3cccc(C)c3)nc3ccccc32)cc1`: 107% (inactive); `CC(C)Sc1nc2sc3c(c2c(=O)n1-c1ccccc1)CCCC3`: -2% (active).
Next, `CN(C)CCNC(=O)c1ccc(-n2c(-c3ccccc3)cc3c2CCCC3)cc1`: 29% (inactive).
Next, `Cc1cc(OC(C)C(=O)Nc2cccc(-c3nc4ccccc4o3)c2)cc(C)c1Cl` (stereo not given): 55% (inactive).
On to `CCOC(=O)N1c2ccccc2Sc2ccccc21`, for which the survival was 95% (inactive).
Next, `COc1ccc(CCNC(=O)C(=O)NCC(c2ccc3c(c2)OCO3)N2CCOCC2)cc1OC` (stereo not given): 73% (inactive); `Cc1cccc(-c2nc(CN3CCCC(C(=O)NCc4ccc(Cl)cc4)C3)c(C)o2)c1` (stereo not given): 2% (active); `COc1cccc(-c2nc(CS(=O)CC(=O)N3CCN(c4cccc(C(F)(F)F)c4)CC3)c(C)o2)c1` (stereo not given): -2% (active).
Next, `Fc1ccccc1Nc1c2c(nc3ccccc13)CCC2`: 102% (inactive).
In the case of `COc1ccc(-c2cc(C(F)(F)F)nc(SCC(=O)N3CCC(C)CC3)n2)cc1`, the survival was 55% (inactive).
Next, `COc1cccc(NC(=O)N(Cc2cn(C)c3ccccc23)C2CCCCC2)c1`: 0% (active).
Next, `CCc1cccc(C)c1Nc1c(-c2ccsc2)nc2ncccn12`: 66% (inactive); `COc1ccc(CCn2c(=O)[nH]c3cc(C(=O)N4CCN(c5ccccc5)CC4)ccc3c2=O)cc1OC`: 102% (inactive); `CCOC(=O)c1cnc2nc(NCc3cccc(Br)c3)[nH]n2c1=O`: 98% (inactive).
Next, `Cc1ccc(C(=O)Nc2nc(-c3nnn(-c4cccc(C(F)(F)F)c4)c3C)ns2)cc1`: 75% (inactive); `Cc1nc(C)c(CC(=O)O)c(=O)[nH]1`: 112% (inactive).
For `COc1cccc(N2CC(NC(=O)CCCc3ccccc3)CC2=O)c1` (stereo not given), the survival was 88% (inactive).
Next, `CCN(C(=O)c1ccc2c(c1)N(Cc1cccc(Cl)c1)C(=O)c1ccccc1S2=O)c1ccccc1` (stereo not given): 0% (active); `Cc1ccc(NC(=O)C(=O)NCCc2sc(-c3ccc(Cl)cc3)nc2C)cc1C`: 126% (inactive); `Cc1cc(F)ccc1NC(=O)C1CCCN(C(=O)c2cnn(-c3ccccc3)c2-n2cccc2)C1` (stereo not given): 85% (inactive).
Next, `Cc1cc(-c2ccc(S(=O)(=O)N3CCN(c4ccc(Cl)cc4)CC3)s2)on1`: 136% (inactive); `O=C(Nc1ccccc1C(=O)OCc1cc(=O)n2c3c(sc2n1)CCCC3)c1ccccc1`: 94% (inactive).
